HT1080NT lethal – kills 2HG-producing HT-1080-NT fibrosarcoma cells; HT-1080-NT fibrosarcoma viability, CellTiter-Glo ATP luminescence, 48 h; Potency, µM (doses to about 46.1 µM), for the others: at the highest dose activity, negative = less viability, most hits filed as cytotoxic; 360,000 compounds, 1.6% hits;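 note: NT is the 2HG producing partner of a matched IDH1 knockdown line; 0% = DMSO-treated cells and -100% = media-only wells without cells; nearly all actives have a fitted effect of over 55% in size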
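Fibrosarcoma NT cells, 750 per well in 5% FBS RPMI, were exposed to compound for 48 hours. Viability: CellTiter-Glo luminescence.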
TDP1 cell noCPT – qHTS for Inhibitors of human tyrosyl-DNA phosphodiesterase 1 (TDP1): qHTS in cells in absence of CPT. AID 686978, 2013. Potency, µM (highest dose often 46.2 µM), for the others: at the highest dose activity change, negative = growth inhibition, hits mostly inhibitors. DT40 Tdp1-/- hTDP1 cells, no CPT, ATP luminescence, 48 h. 420,000 compounds, 15% hits; note: nearly all actives have a fitted effect of over 55% in size
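Camptothecin absent (DMSO only). Human TDP1-complemented DT40 knockout cells, 400 cells/well, 37 °C for minimum 48 hr; ATP measured via CellTiter-Glo, 30 min dark incubation, luminescence.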
TDP1 cell CPT – growth inhibition of DT40 Tdp1-/-;hTDP1 cells with camptothecin (screen for TDP1 inhibitors); chicken DT40 Tdp1-/-;hTDP1 cells + 20 nM CPT, ATP luminescence, 48 h; Potency, µM (highest dose often 46.2 µM), without a hit: top-dose activity change, negative = growth inhibition, most hits filed as inhibitors; 420,000 compounds, 12% hits; AID 686979; note: nearly all actives have a fitted effect of over 55% in size
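Chicken DT40 Tdp1-/- cells stably complemented with human TDP1 were seeded at 400 cells/well in medium containing 20 nM camptothecin, exposed to pin-transferred compounds, and grown at 37 °C for at least 48 hr. Viability was read as ATP luminescence.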
KB-3-1 cytotox – KB-3-1 parental cell cytotoxicity; Potency, µM (top dose mostly 46.1 µM), most hits filed as cytotoxic; 400,000 compounds, 1.4% hits; KB-3-1 viability, CellTiter-Glo ATP luminescence, 72 h; note: nearly all actives have a fitted effect of over 60% in size
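KB-3-1 parental drug-naive adenocarcinoma cells in DMEM/10% FBS, incubated 72 h at 37 C with pin-transferred compounds across a concentration series. Viability by CellTiter-Glo luminescence; concentration-response curves fitted after normalization.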
HT1080 IDH1KD tx – kills HT-1080 cells with IDH1 knockdown | AID 686971 | Potency, µM (series often up to 46.1 µM), without a hit: top-dose activity, negative = toxicity, most hits filed as cytotoxic | 360,000 compounds, 2% hits | HT-1080 IDH1 knockdown viability, ATP luminescence, 48 h;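 note: 0% = DMSO wells and -100% = cell-free medium wells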
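After a 2 h attachment period, IDH1KD HT-1080 cells took pin-transferred compound for 48 h at 37 °C; ATP-based luminescence after 10 min room-temperature reagent incubation reported viability.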
KB-V1 cytotox – KB-V1 MDR subline cytotoxicity; KB-V1 MDR cells viability, CellTiter-Glo, 72 h; Potency, µM (top dose mostly 46.1 µM), actives largely listed as cytotoxic; 400,000 compounds, 3.4% hits; AID 1347076; note: nearly all actives have a fitted effect of over 60% in size
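Drug-selected KB-V1 cells, grown in DMEM lacking phenol red with 10% FBS, receive compound titrations; after three days at 37 degrees C, surviving cell ATP is quantified by CellTiter-Glo luminescence and responses normalized and curve-fitted.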
Numbers without * were called inactive; [ ] = another dose, or the depositor's remark. Shown are actives, neighbours in structure and some others; about 19% of the full set was active somewhere. Calls come from the whole dose curve; as a rule, active = well fitted curve in the direction sought with a large enough effect; inconclusive = small, poorly fitted or top-dose-only effect, or another doubt; inactive = no such curve, though single readings can be large; an effect the other way counts as inactive or inconclusive. Unless noted, % is set by controls: 0 for no effect and ±100 for the full control effect; potency is the fitted concentration of half-maximal effect.

How did Cc1noc(-c2ccccc2OCC(=O)Nc2cccc([N+](=O)[O-])c2)n1 do in these assays?
TDP1 cell noCPT: -29%; TDP1 cell CPT: inconclusive; KB-3-1 cytotox: inactive; KB-V1 cytotox: inactive

What do the screens show for `COc1ccc(N2CCN(C(=O)c3nc(-c4ccc(Cl)cc4)n4c3CCCCC4)CC2)cc1`?
TDP1 cell noCPT: 21µM*; TDP1 cell CPT: inconclusive; KB-3-1 cytotox: inactive; KB-V1 cytotox: inactive

Results for COC(=O)c1ccc2nc(-c3ccco3)c(Cc3ccc(C)cc3)n2c1 ?
HT1080NT lethal: inconclusive; TDP1 cell noCPT: inconclusive; TDP1 cell CPT: -98%; KB-3-1 cytotox: inactive; HT1080 IDH1KD tx: inconclusive; KB-V1 cytotox: inactive

Results for Cc1ccc(OCCNC(=O)c2ccc(NC(=O)CC3SC(N4CCCC4)=NC3=O)cc2)cc1 (configuration not stated) ?
HT1080NT lethal: -2%; TDP1 cell noCPT: inconclusive; TDP1 cell CPT: -16%; KB-3-1 cytotox: inactive; HT1080 IDH1KD tx: -11%; KB-V1 cytotox: inactive

What do the screens show for `CSCC[C@H](NC(=O)OC(C)(C)C)C(=O)N/N=C/c1cccc2nccnc12`?
HT1080NT lethal: -28%; TDP1 cell noCPT: inconclusive; TDP1 cell CPT: inconclusive; KB-3-1 cytotox: inactive; HT1080 IDH1KD tx: -17%; KB-V1 cytotox: inactive

What do the screens show for `Cn1cccc1C(=O)N1CCC[C@@]2(CCN(c3ncccn3)C2)C1`?
TDP1 cell noCPT: -4%; TDP1 cell CPT: 5%

How did COc1ccc(/C=C/C=C2\N=C(SC)SC2=O)cc1 do in these assays?
HT1080NT lethal: 16%; TDP1 cell noCPT: 29µM*; TDP1 cell CPT: 23µM*; KB-3-1 cytotox: inactive; HT1080 IDH1KD tx: 25%; KB-V1 cytotox: inconclusive

How did COc1ccc(N(CC(=O)Nc2cc(OC)c(OC)cc2C(=O)O)S(=O)(=O)c2c(C)noc2C)cc1 do in these assays?
HT1080NT lethal: -14%; TDP1 cell noCPT: 6%; TDP1 cell CPT: 3%; KB-3-1 cytotox: inactive; HT1080 IDH1KD tx: 2%; KB-V1 cytotox: inactive

What do the screens show for `CCOC(=O)c1sc(NC(=O)c2c(-c3ccccc3)c(-c3ccccc3)nn(C)c2=O)nc1C`?
TDP1 cell noCPT: 16µM*; TDP1 cell CPT: inconclusive

How did CCC(=O)N1c2ccccc2CC1C(=O)NCc1ccc(OC(C)C)cc1 (configuration not stated) do in these assays?
TDP1 cell noCPT: inconclusive; TDP1 cell CPT: inconclusive; KB-3-1 cytotox: inactive; KB-V1 cytotox: inactive

What do the screens show for `Cc1ccc(CNC(=O)C(C)n2nc(C)n3c(cc4sccc43)c2=O)cc1` (configuration not stated)?
TDP1 cell noCPT: -29%; TDP1 cell CPT: -24%; KB-3-1 cytotox: inactive; KB-V1 cytotox: inactive

How did Cc1ccc(O)c(-c2n[nH]c3c2C(c2ccccc2F)N(Cc2ccco2)C3=O)c1 (configuration not stated) do in these assays?
TDP1 cell noCPT: 21µM*; TDP1 cell CPT: inconclusive; KB-3-1 cytotox: inactive; KB-V1 cytotox: inconclusive

Results for Oc1ccc(/C=N/Nc2nc(-c3ccc(Cl)cc3)cc(C(F)(F)F)n2)cc1 ?
HT1080NT lethal: inconclusive; TDP1 cell noCPT: inconclusive; TDP1 cell CPT: inconclusive; KB-3-1 cytotox: inconclusive; HT1080 IDH1KD tx: 16µM*; KB-V1 cytotox: inconclusive

How did O=C(c1cccs1)N1CCN(c2ccc([N+](=O)[O-])cc2F)CC1 do in these assays?
HT1080NT lethal: 0%; TDP1 cell noCPT: -21%; TDP1 cell CPT: inconclusive; KB-3-1 cytotox: inactive; HT1080 IDH1KD tx: 1%; KB-V1 cytotox: inactive

What do the screens show for `O=C(COc1ccccc1F)Nc1ccc2nc(SCC(=O)N3CCCC3)sc2c1`?
TDP1 cell noCPT: 13µM*; TDP1 cell CPT: inconclusive

What do the screens show for `COc1ccc(N2CCN(C(=O)c3sc4nc5n(c(=O)c4c3C)CCC5)CC2)cc1`?
TDP1 cell noCPT: 23µM*; TDP1 cell CPT: inconclusive; KB-3-1 cytotox: inactive; KB-V1 cytotox: inactive

What do the screens show for `CC(=O)c1ccc(NC(=O)c2ccc(S(=O)(=O)N3CCCC3)cc2)cc1`?
HT1080NT lethal: 5%; TDP1 cell noCPT: 16µM*; TDP1 cell CPT: inconclusive; KB-3-1 cytotox: inactive; HT1080 IDH1KD tx: 6%; KB-V1 cytotox: inconclusive

Results for CCC(C(=O)NC1CCCC1)N(C(=O)c1snc(C(N)=O)c1N)c1ccc(OC)cc1 (configuration not stated) ?
HT1080NT lethal: -1%; TDP1 cell noCPT: 13%; TDP1 cell CPT: inconclusive; KB-3-1 cytotox: inactive; HT1080 IDH1KD tx: 17%; KB-V1 cytotox: inactive

What do the screens show for `C=CCNC(=O)/C(C#N)=C/c1ccc(OS(=O)(=O)c2ccc(C)cc2)c(OC)c1`?
HT1080NT lethal: inconclusive; TDP1 cell noCPT: inconclusive; TDP1 cell CPT: inconclusive; KB-3-1 cytotox: inactive; HT1080 IDH1KD tx: inconclusive; KB-V1 cytotox: inconclusive

How did CCc1nc2ccc(C)cc2c(C(=O)Oc2cccc3cccnc23)c1C do in these assays?
HT1080NT lethal: -2%; TDP1 cell noCPT: 23µM*; TDP1 cell CPT: inconclusive; KB-3-1 cytotox: inactive; HT1080 IDH1KD tx: -10%; KB-V1 cytotox: inactive

Results for COC(=O)N/N=C/c1cn(CCCOc2ccccc2)c2ccccc12 ?
HT1080NT lethal: -21%; TDP1 cell noCPT: inconclusive; TDP1 cell CPT: 26µM*; KB-3-1 cytotox: inconclusive; HT1080 IDH1KD tx: inconclusive; KB-V1 cytotox: 23µM*

What do the screens show for `CC(C)Cc1ccc(C(C)C(=O)Nc2ccc(O)cc2)cc1` (configuration not stated)?
HT1080NT lethal: -17%; TDP1 cell noCPT: 13µM*; TDP1 cell CPT: 23µM*; KB-3-1 cytotox: inactive; HT1080 IDH1KD tx: -10%; KB-V1 cytotox: inconclusive

Results for COc1ccc(NC(=O)Nc2cccc3c2O[C@H](CN(C)S(=O)(=O)c2ccc(OC)cc2)[C@@H](C)CN([C@H](C)CO)C3=O)cc1 ?
HT1080NT lethal: -1%; TDP1 cell noCPT: inconclusive; TDP1 cell CPT: inconclusive; KB-3-1 cytotox: inactive; HT1080 IDH1KD tx: -1%; KB-V1 cytotox: inconclusive

What do the screens show for `COc1cccc(-c2nn(-c3ccc(F)cc3)cc2C(=O)NCC2CCCO2)c1` (configuration not stated)?
HT1080NT lethal: -6%; TDP1 cell noCPT: 23µM*; TDP1 cell CPT: 23µM*; KB-3-1 cytotox: inconclusive; HT1080 IDH1KD tx: -7%; KB-V1 cytotox: inconclusive

Results for CCOC(=O)c1cnc(NCc2ccc(Cl)cc2)c2ccccc12 ?
TDP1 cell noCPT: -24%; TDP1 cell CPT: inconclusive

How did COc1ccc2c(c1)cc1c(=O)n(CC(=O)NCc3ccco3)nc(C)n12 do in these assays?
TDP1 cell noCPT: -5%; TDP1 cell CPT: -2%; KB-3-1 cytotox: inactive; KB-V1 cytotox: inactive

Bioassay records (PubChem BioAssay)
